Measurements: PubChem BioAssay AID1159580 (chemical genetic matrix, 2015)
Where “and” joins values, the source holds several entries; their conditions need not be identical. Identical values can stand only once. Screen size: about 5,500 compounds; about 2,000 (36%) were called active. Inconclusive results (about 18%) are left out. Cut-off read from the data, not from the text of the source: active = normalized growth mostly below about 0.91 (no sharp cut-off); inconclusive = no clear call, values can overlap the other calls; inactive = mostly above about 0.92. This is one part of the list.

Test: chemical genetic growth profiling, strain panel (AID 1159580);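 note: tested at 20 µM; growth read once vehicle control cultures reached saturation at 30 °C; 1 = growth at the plate median or of vehicle wells; lower values mean less growth of the strain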
Conditions: S. cerevisiae deletion strains, growth OD

Measured: normalized growth

CCCC(=O)Nc1ccc(OCC(O)CNC(C)C)c(C(C)=O)c1 (stereo unspecified)
inactive: locus YAL013W, strain DEP1, stronger effect = lower value 1.02 | locus YAL021C, strain ccr4, stronger effect = lower value 1 | locus YAL026C, strain drs2, stronger effect = lower value 1.03 | locus YAL030W, strain snc1, stronger effect = lower value 1.02 | locus YBL061C, strain skt5, stronger effect = lower value 1.02 | locus YBR009C, strain hhf1, stronger effect = lower value 1 | locus YBR021W, strain FUR4, stronger effect = lower value 1.02 | locus YBR023C, strain chs3, stronger effect = lower value 1.02 | locus YBR171W, strain sec66, stronger effect = lower value 1.02 | locus YBR229C, strain ROT2, stronger effect = lower value 1.01 | locus YBR231C, strain swc5, stronger effect = lower value 1.04 | locus YBR279W, strain paf1, stronger effect = lower value 1.02 | locus YCL011C, strain gbp2, stronger effect = lower value 1.03 | locus YCL016C, strain dcc1, stronger effect = lower value 1.03 | locus YCL029C, strain bik1, stronger effect = lower value 1.02 | locus YCL069W, strain vba3, stronger effect = lower value 1.02 | locus YCR088W, strain abp1, stronger effect = lower value 1.01 | locus YDL005C, strain med2, stronger effect = lower value 1.01 | locus YDL035C, strain GPR1, stronger effect = lower value 1.02 | locus YDL040C, strain nat1, stronger effect = lower value 1 | locus YDL074C, strain BRE1, stronger effect = lower value 1.05 | locus YDL101C, strain DUN1, stronger effect = lower value 1.02 | locus YDL134C, strain PPH21, stronger effect = lower value 1.01 | locus YDL185W, strain tfp1, stronger effect = lower value 1.02 | locus YDL192W, strain arf1, stronger effect = lower value 1.02 | locus YDR001C, strain nth1, stronger effect = lower value 1.02 | locus YDR069C, strain doa4, stronger effect = lower value 1.01 | locus YDR101C, strain arx1, stronger effect = lower value 1.01 | locus YDR137W, strain rgp1, stronger effect = lower value 1.01 | locus YDR150W, strain NUM1, stronger effect = lower value 1.02 | locus YDR159W, strain sac3, stronger effect = lower value 0.984 | locus YDR162C, strain NBP2, stronger effect = lower value 1.01 | locus YDR195W, strain ref2 0.999 | locus YDR297W, strain sur2, stronger effect = lower value 1.01 | locus YDR318W, strain mcm21, stronger effect = lower value 1.02 | locus YDR334W, strain swr1, stronger effect = lower value 1.01 | locus YDR335W, strain msn5, stronger effect = lower value 1.01 | locus YDR388W, stronger effect = lower value 1.01 | locus YDR392W, strain spt3, stronger effect = lower value 0.995 | locus YDR502C, strain sam2, stronger effect = lower value 1.02 | locus YEL003W, strain gim4, stronger effect = lower value 1.02 | locus YEL037C, strain rad23, stronger effect = lower value 1.02 | locus YEL061C, strain CIN8 (second series), stronger effect = lower value 1.04 | locus YEL061C, strain CIN8, stronger effect = lower value 1.01 | locus YER015W, strain faa2, stronger effect = lower value 1.01 | locus YER016W, strain bim1, stronger effect = lower value 1.03 | locus YER110C, stronger effect = lower value 1.02 | locus YER111C, strain swi4, stronger effect = lower value 1.01 | locus YER155C, strain BEM2 (second series), stronger effect = lower value 0.985 | locus YER155C, strain BEM2, stronger effect = lower value 1.02 | locus YER167W, strain BCK2, stronger effect = lower value 1.04 | locus YFR010W, strain ubp6, stronger effect = lower value 1.01 | locus YGL078C, strain dbp3, stronger effect = lower value 1.01 | locus YGL086W, strain mad1, stronger effect = lower value 0.996 | locus YGL167C, strain pmr1, stronger effect = lower value 1.02 | locus YGL173C, strain kem1, stronger effect = lower value 1.02 | locus YGL227W, strain vid30, stronger effect = lower value 1.03 | locus YGL240W, strain doc1, stronger effect = lower value 0.984 | locus YGL248W, strain PDE1, stronger effect = lower value 1.01 | locus YGL253W, strain hxk2, stronger effect = lower value 1.01 | locus YGR078C, strain PAC10, stronger effect = lower value 1.03 | locus YGR135W, strain pre9, stronger effect = lower value 1.02 | locus YGR229C, strain SMI1, stronger effect = lower value 1.03 | locus YGR252W, strain gcn5, stronger effect = lower value 0.965 | locus YHR013C, strain ard1, stronger effect = lower value 1.02 | locus YHR027C, strain rpn1, stronger effect = lower value 1.02 | locus YHR030C, strain SLT2, stronger effect = lower value 1.01 and 1.04 | locus YHR079C, strain IRE1 (second series), stronger effect = lower value 1.02 | locus YHR079C, strain IRE1, stronger effect = lower value 1.01 | locus YHR094C, strain hxt1, stronger effect = lower value 1.01 | locus YHR129C, strain ARP1, stronger effect = lower value 1.01 | locus YHR142W, strain chs7, stronger effect = lower value 1.04 | locus YHR200W, strain rpn10, stronger effect = lower value 1.02 | locus YIL066C, strain RNR3, stronger effect = lower value 1.02 | locus YIL073C, strain SPO22, stronger effect = lower value 1.05 | locus YIL125W, strain kgd1, stronger effect = lower value 1.01 | locus YIR030C, strain dcg1, stronger effect = lower value 1.02 | locus YJL092W, strain hpr5, stronger effect = lower value 1.01 | locus YJL095W, strain BCK1 (second series), stronger effect = lower value 1.02 | locus YJL095W, strain BCK1, stronger effect = lower value 1.03 and 1.01 | locus YJL115W, strain asf1, stronger effect = lower value 1.01 | locus YJL129C, strain trk1, stronger effect = lower value 1.01 | locus YJL134W, strain LCB3, stronger effect = lower value 1.01 | locus YJL154C, strain vps35, stronger effect = lower value 1.01 | locus YJL164C, strain tpk1, stronger effect = lower value 0.999 | locus YJL166W, strain qcr8, stronger effect = lower value 1.01 | locus YJL168C, strain set2, stronger effect = lower value 1.02 | locus YJL187C, strain SWE1 (second series), stronger effect = lower value 1.02 | locus YJL187C, strain SWE1, stronger effect = lower value 1.02 | locus YJR043C, strain POL32, stronger effect = lower value 1.05 | locus YJR066W, strain TOR1, stronger effect = lower value 0.957
